Source: PubChem BioAssay AID1845227 (National Center for Advancing Translational Sciences (NCATS), 2023)
Results filed as inconclusive are left out. Where a call stands in place of a potency, no number is given. Active and inactive are the calls of the source. The call rests on the fitted dose curve; in most records, active means well fitted inhibition curve with a large enough effect; inconclusive means small, poorly fitted or top-dose-only effect; inactive means no such curve, though single readings can be large or run the other way.

target: Luciferin 4-monooxygenase (Photinus pyralis) (UniProt P08659); assay: Confirmatory firefly luciferase (FLuc) qHTS assay for identification of artifact compounds; conditions: purified FLuc enzyme, luminescence, 5 min; series mostly up to 38.9 µM
Procedure, shortened: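 Compounds mixed 15 min with 10 uM luciferin/10 uM ATP, then 10 nM firefly luciferase added for 5 min at pH 7.6. Luminescence percent inhibition, scaled to no-enzyme and DMSO controls, fitted to Hill equation.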
Potency means the concentration at half of the fitted maximal effect.

| Structure (SMILES) | Potency |
| --- | --- |
| CCOC(=O)c1c(C)[nH]c(C)c1S(=O)(=O)N1CCC(C(=O)NCc2ccc(OC)cc2)CC1 | inactive |
| COc1cc(Br)c(/C=C(\C#N)c2nc3ccccc3[nH]2)cc1OC | inactive |
| CCc1cccc(NC(=O)C2CCC(CNS(=O)(=O)c3csc(C(N)=O)c3)CC2)c1 (stereo not given) | inactive |
| COc1ccc(C(=O)Nc2noc3ccccc23)cc1 | 0.864 µM (active) |
| CO[C@@H]1[C@@H](O[C@@H]2O[C@H](C)[C@@H](O[C@H]3C[C@@](C)(O)[C@@H](OC(=O)CC(C)C)[C@H](C)O3)[C@H](N(C)C)[C@H]2O)[C@@H](CC=O)C[C@@H](C)C(=O)/C=C/C2OC2C[C@@H](C)OC(=O)C[C@H]1OC(C)=O (stereo not given in full) | inactive |
| CCCCN(CCCNC(=O)c1cc(Nc2ccc(OC)c(OC)c2)nc2ccccc12)Cc1ccccc1 | inactive |
| COc1ccc2cc3cc(C(=O)N4CCN(c5ccccc5F)CC4)oc3nc2c1 | inactive |
| O=C(O)C1CC2CCCCC2N1C(=O)c1ccc(Cl)cc1 (stereo not given) | inactive |
| [O][C@H]1[C@@H](O)[C@@H](CO)O[C@@H](O[C@@H]2[C@@H]3OC[C@H]2O[C@H](O[C@@H]2[C@@H](O)[C@H](C[C@@H]4[C@@H]5OC[C@H]4O[CH][C@@H]5O)O[C@H](CO)[C@@H]2OS(=O)(=O)O)[C@@H]3OS(=O)(=O)O)[C@@H]1O | inactive |
| Cc1ccc(-n2nnnc2CNC(=O)C(C)C)cc1C | inactive |
| Clc1ccc(-c2noc3ncnc(N4CCCCC4)c23)cc1 | inactive |
| CCCNC(=O)c1ccccc1NC(=O)c1nsc2ccccc12 | inactive |
| COc1cccc(NC(=O)CSc2nc3cc(OC)c(OC)cc3c3nc(-c4ccccc4)nn23)c1 | inactive |
| CC(C)Nc1ccc(-c2nc(-c3ccccn3)no2)cc1[N+](=O)[O-] | 3.44 µM (active) |
| Cc1ccc(C2C=C(c3ccccc3)Nc3nc(NS(=O)(=O)c4ccccc4)nn32)cc1 (stereo not given) | inactive |
| O=C=Nc1ccc(Cc2ccc(N=C=O)cc2)cc1 | inactive |
| Cc1ccc2nc(-c3cccs3)c(Nc3ccccc3)n2c1 | inactive |
| CCCOC(=O)c1ccc(NC(=O)C2CC(=O)N(c3ccc(C)cc3)C2)cc1 (stereo not given) | inactive |

| Structure (SMILES) | Potency |
| --- | --- |
| CNc1oc(-c2ccc3cnccc3c2)nc1C#N | inactive |
| COC(=O)c1scc(-c2ccc(C)cc2)c1S(=O)(=O)Nc1ccc(NC(C)=O)cc1 | inactive |
| COc1ccc(C2Nc3ccccc3C(=O)N2Cc2ccccc2)cc1Oc1ccc(NC(C)=O)cc1 (stereo not given) | inactive |
| O=C(Nc1ccc(Oc2ccccc2)cc1)Nc1nnc(-c2ccncc2)s1 | inactive |
| C=CCNc1nnc(-c2cccc3ccccc23)o1 | inactive |
| COc1ccc(NC(=O)C2CCCN(S(=O)(=O)c3cccc4nonc34)C2)cc1Cl (stereo not given) | inactive |
| Cc1ccc(NC(=O)c2ccc3[nH]c(C)cc(=O)c3c2)cc1 | inactive |
| Cc1ccc(C)c(NC(=O)Cn2c(=O)n(-c3ccc(CC(=O)NCC4CCCO4)cc3)c(=O)c3ccccc32)c1 (stereo not given) | inactive |
| O=C(Nc1cc(-c2ccc(Cl)cc2)no1)c1ccc(F)cc1 | inactive |
| O=C(NCCS(=O)(=O)N1CCN(c2ccc(F)cc2)CC1)C1CC(=O)N(c2ccc(F)cc2)C1 (stereo not given) | inactive |
| Cc1ccc(CN(C(=O)COc2ccc([N+](=O)[O-])cc2)c2ccccn2)cc1 | inactive |
| Cc1cc(Cl)ccc1NC(=O)c1cc2ccccn2n1 | 8.64 µM (active) |
| CC(C)(C)OC(=O)N1CCC[C@H]1C(=O)N1CCC(C(=O)N[C@H](Cc2ccccc2)C(=O)NCc2ccc(F)cc2)CC1 | inactive |
| CCCS(=O)(=O)N1CC(=O)N(c2ccc(C)cc2C)C(C)(C(=O)NC2CCCCCC2)C1 (stereo not given) | inactive |
| CCC(Sc1ncc(S(=O)(=O)c2ccc(Cl)cc2)c(=O)[nH]1)C(=O)Nc1ccc(OC)cc1 (stereo not given) | inactive |
| Cc1cn(C)c(CC(=O)N2CCN(c3ccccc3F)CC2)c1C(=O)O | inactive |
| COc1ccc(-c2noc(N3CCC(C(=O)N4CCN(c5cccc(C)c5C)CC4)CC3)n2)cc1 | inactive |
